Results filed as inconclusive are left out. Active and inactive are the calls of the source. Unless noted, the call rests on the fitted dose curve; in most records, active means well fitted curve in the direction sought with a large enough effect in the repeat runs; inconclusive means weak or mixed curves; inactive means no such curve, though single readings can be large; an effect the other way counts as inactive or inconclusive.

Results on ten compounds are retold here after PubChem BioAssay (Tox21).

Test [1] can be described thus: A CellTox Green Cytotoxicity Assay to monitor cytotoxicity in HEK293 cells - 32 hour (AID 1224881). Further: nearly all actives have a fitted effect of over 40% in size. An outline of the steps: (§1)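 Cells (HEK293, 600/well) and dye reagent are dispensed together. After 5 h at 37 C, 23 nL compound is pinned in. Plates stay at 37 C for 40 h with fluorescence read at 0h, 8h, 16h, 24h, 32h and 40h.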
Test [2] in a line: A CellTox Green Cytotoxicity Assay to monitor cytotoxicity in HepG2 cells - 32 hour (AID 1224883). Further: nearly all actives have a fitted effect of over 50% in size. Further: potency means the concentration at half of the fitted maximal effect. An outline of the steps: (§2)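 Cells and non-lytic dye reagent are dispensed together (600 HepG2 cells/well) and incubated 5 h before DMSO compound transfer. Kinetic fluorescence is then recorded in the same wells during 40 h at 37 C.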
Test [3] can be described thus: A CellTox Green Cytotoxicity Assay to monitor cytotoxicity in HEK293 cells - 8 hour (AID 1224884). Further: nearly all actives have a fitted effect of over 35% in size. A digest of the protocol:
as §1

Test [4] can be described thus: qHTS RealTime-Glo MT Cell Viability Assay in HepG2 cells - 16 hour (AID 1224885). Further: nearly all actives have a fitted effect of over 50% in size. An outline of the steps: (§3)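 HepG2 suspension premixed with RealTime-Glo reagents is plated at 600 cells per well and left 5 h at 37 C/5% CO2. Compounds in DMSO then go in, and bioluminescence reflecting viable cell number is recorded over 40 h.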
A general note: qHTS replaces the single test concentration by a dilution series.

Test [5] can be described thus: qHTS RealTime-Glo MT Cell Viability Assay in HEK293 cells - 24 hour (AID 1224886). Further: nearly all actives have a fitted effect of over 50% in size. Further: potency means the concentration at half of the fitted maximal effect. An outline of the steps:
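Reads taken at 0, 8, 16, 24, 32 and 40 h from the same wells. HEK293 cells (600/well) carried RealTime-Glo reagents from seeding, with compound added after a 5 h settle at 37 C.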

Test [6] is described as follows: qHTS RealTime-Glo MT Cell Viability Assay in HEK293 cells - 8 hour (AID 1224887). Further: nearly all actives have a fitted effect of over 50% in size. Further: potency means the concentration at half of the fitted maximal effect. An outline of the steps: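 Real-time viability in HEK293: signal arises when living cells convert a prosubstrate for NanoLuc in the medium, so luminescence tracks viable cell number. Compound (23 nL, DMSO) added 5 h post-seeding; kinetic reads at 0–40 h, 37 C.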
Test [7] can be described thus: A CellTox Green Cytotoxicity Assay to monitor cytotoxicity in HEK293 cells - 16 hour (AID 1224888). Further: nearly all actives have a fitted effect of over 35% in size. A digest of the protocol:
as §1

The nature of test [8]: qHTS RealTime-Glo MT Cell Viability Assay in HepG2 cells - 0 hour (AID 1224889). Further: nearly all actives have a fitted effect of over 50% in size. An outline of the steps: as §3
Test [9] in a line: A CellTox Green Cytotoxicity Assay to monitor cytotoxicity in HepG2 cells - 8 hour (AID 1224890). Further: nearly all actives have a fitted effect of over 45% in size. An outline of the steps: as §2
The nature of test [10]: qHTS assay to identify small molecule antagonists of the estrogen receptor alpha (ER-alpha) signaling pathway using the BG1 cell line in the presence of 0.1 nM 17-beta-estradiol - cell viability counter screen (AID 1259241). Further: nearly all actives have a fitted effect of over 40% in size. An outline of the steps:
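Cells were plated and left 24 hr, compounds in DMSO were pinned in, 17beta-estradiol was added to 0.1 nM final, and after 22 hr CellTiter-Fluor reagent was added for 30 min before fluorescence was read.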

Test [11] in a line: qHTS assay to identify small molecule antagonists of the androgen receptor (AR) signaling pathway using the MDA cell line in the presence of 0.5 nM R1881 - cell viability counter screen (AID 1259242). Further: nearly all actives have a fitted effect of over 45% in size. A digest of the protocol:
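Steps: plate MDA-kb2 cells, rest 5 hr at 37C without CO2; pin in compounds in DMSO; add R1881 to 0.5 nM final; incubate 16 hr; add CellTiter-Fluor, 30 min; read fluorescence.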

For test [12], the target named is Androgen receptor (Homo sapiens) (UniProt P10275). In words: qHTS assay to identify small molecule antagonists of the androgen receptor (AR) signaling pathway using the MDA cell line in the presence of 0.5 nM R1881 (AID 1259243). Further: nearly all actives have a fitted effect of over 50% in size. An outline of the steps:
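Stably transfected MDA-kb2 cells express luciferase from an MMTV promoter bearing both AR and GR response elements. Compounds plus 0.5 nM R1881 (final) were incubated 16 hr at 37C without CO2, then luminescence measured.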

Test [13] can be described thus: qHTS assay to identify small molecule HDAC inhibitors (AID 1259364).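 Further: wild-type HCT-116 cells with endogenous class I/II HDAC activity; top concentration of the series differs between compounds; nearly all actives have a fitted effect of over 45% in size.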 A digest of the protocol: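 Cells (HCT-116, wild type) are seeded at 1,500 per well, incubated overnight, treated with compound in DMSO for 2 hr, then developed with HDAC-Glo I/II reagent for 30 min at room temperature.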
Test [14] in a line: qHTS assay to identify small molecule HDAC inhibitors - cell viability counter screen (AID 1259365). A digest of the protocol:
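Counter screen in wild-type HCT-116 cells: compounds dissolved in DMSO are pin-transferred onto overnight-plated cells and left 2hr at 37C. ATP-based CellTiter-Glo luminescence then measures viable cells.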

Test [15] can be described thus: qHTS assay to identify small molecule agonists of the sonic hedgehog signaling (Shh) pathway - cell viability counter screen (AID 1259366). Further: nearly all actives have a fitted effect of over 50% in size. An outline of the steps:
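Cells are plated at 2,000 per well and left 4hr at 37C, 5% CO2 before compound addition. After 23hr of treatment, CellTiter-Fluor reagent is added for 1hr at 37C and fluorescence is measured.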

Test [16] can be described thus: qHTS assay to identify small molecule agonists of the sonic hedgehog signaling (Shh) pathway (AID 1259368; calls by dose curve;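 further: NIH/3T3-derived 3T3Gli1-Luc cells carrying a stable Gli1-driven firefly luciferase reporter; series mostly up to about 92 µM; nearly all actives have a fitted effect of over 15% in size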). A digest of the protocol:
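Cells of a mouse NIH/3T3 clone stably expressing luciferase under the Gli1 transcriptional response element are exposed to test chemicals for 24 hr at 37 C. Pathway activation is detected as a rise in luminescence.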

The target in test [17] is Estrogen receptor (Homo sapiens) (UniProt P03372). In words: qHTS assay to identify small molecule antagonists of the estrogen receptor alpha (ER-alpha) signaling pathway using the BG1 cell line in the presence of 0.1 nM 17-beta-estradiol (AID 1259244). Further: nearly all actives have a fitted effect of over 50% in size. Further: potency means the concentration at half of the fitted maximal effect. A digest of the protocol:
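Antagonist mode: compounds in DMSO are pinned onto VM7Luc4E2 reporter cells, 0.1 nM final 17beta-estradiol is added, and after 22 h at 37C luciferase luminescence is measured with ONE-Glo.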

Test [18] can be described thus: qHTS assay to identify small molecule phospholipidosis (PLD) inducers (AID 1259344; active means well fitted curve in the direction sought with a large enough effect; an effect the other way counts as inactive or inconclusive). An outline of the steps: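 Accumulated phospholipid, stained red by LipidTOX during 24 h compound treatment of HepG2 cells at 37 C, is quantified from images as pit number and intensity, normalised per cell using Hoechst-stained nuclei.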
Test [19] is described as follows: qHTS assay to identify small molecule antagonists of the sonic hedgehog signaling (Shh) pathway - cell viability counter screen (AID 1259367). Further: nearly all actives have a fitted effect of over 55% in size. An outline of the steps:
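CellTiter-Fluor signal in conditioned medium-stimulated 3T3 Gli1-Luc cells, 23 hr compound exposure, 37C.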

Test [20] in a line: A CellTox Green Cytotoxicity Assay to monitor cytotoxicity in HepG2 cells - 0 hour (AID 1224882). Further: nearly all actives have a fitted effect of over 35% in size. A digest of the protocol: as §2

Sequence of Estrogen receptor (Homo sapiens) (P03372 whole entry, looked up): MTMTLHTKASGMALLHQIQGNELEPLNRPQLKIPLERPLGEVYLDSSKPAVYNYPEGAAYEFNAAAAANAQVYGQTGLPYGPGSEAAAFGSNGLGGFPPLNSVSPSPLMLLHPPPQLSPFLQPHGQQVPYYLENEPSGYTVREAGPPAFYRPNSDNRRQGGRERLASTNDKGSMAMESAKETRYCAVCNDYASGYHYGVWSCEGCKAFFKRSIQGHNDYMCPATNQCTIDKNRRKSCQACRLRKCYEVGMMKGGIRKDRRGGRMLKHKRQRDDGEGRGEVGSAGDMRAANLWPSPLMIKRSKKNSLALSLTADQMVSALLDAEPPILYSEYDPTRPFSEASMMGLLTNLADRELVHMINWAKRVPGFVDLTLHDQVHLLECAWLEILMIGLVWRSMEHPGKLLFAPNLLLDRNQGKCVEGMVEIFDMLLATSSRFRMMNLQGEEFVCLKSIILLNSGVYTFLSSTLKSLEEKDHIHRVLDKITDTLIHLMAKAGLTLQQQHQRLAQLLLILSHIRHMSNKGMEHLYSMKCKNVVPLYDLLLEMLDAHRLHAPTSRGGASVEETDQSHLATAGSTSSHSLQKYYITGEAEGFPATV
Sequence of Androgen receptor (Homo sapiens) (P10275 whole entry, looked up): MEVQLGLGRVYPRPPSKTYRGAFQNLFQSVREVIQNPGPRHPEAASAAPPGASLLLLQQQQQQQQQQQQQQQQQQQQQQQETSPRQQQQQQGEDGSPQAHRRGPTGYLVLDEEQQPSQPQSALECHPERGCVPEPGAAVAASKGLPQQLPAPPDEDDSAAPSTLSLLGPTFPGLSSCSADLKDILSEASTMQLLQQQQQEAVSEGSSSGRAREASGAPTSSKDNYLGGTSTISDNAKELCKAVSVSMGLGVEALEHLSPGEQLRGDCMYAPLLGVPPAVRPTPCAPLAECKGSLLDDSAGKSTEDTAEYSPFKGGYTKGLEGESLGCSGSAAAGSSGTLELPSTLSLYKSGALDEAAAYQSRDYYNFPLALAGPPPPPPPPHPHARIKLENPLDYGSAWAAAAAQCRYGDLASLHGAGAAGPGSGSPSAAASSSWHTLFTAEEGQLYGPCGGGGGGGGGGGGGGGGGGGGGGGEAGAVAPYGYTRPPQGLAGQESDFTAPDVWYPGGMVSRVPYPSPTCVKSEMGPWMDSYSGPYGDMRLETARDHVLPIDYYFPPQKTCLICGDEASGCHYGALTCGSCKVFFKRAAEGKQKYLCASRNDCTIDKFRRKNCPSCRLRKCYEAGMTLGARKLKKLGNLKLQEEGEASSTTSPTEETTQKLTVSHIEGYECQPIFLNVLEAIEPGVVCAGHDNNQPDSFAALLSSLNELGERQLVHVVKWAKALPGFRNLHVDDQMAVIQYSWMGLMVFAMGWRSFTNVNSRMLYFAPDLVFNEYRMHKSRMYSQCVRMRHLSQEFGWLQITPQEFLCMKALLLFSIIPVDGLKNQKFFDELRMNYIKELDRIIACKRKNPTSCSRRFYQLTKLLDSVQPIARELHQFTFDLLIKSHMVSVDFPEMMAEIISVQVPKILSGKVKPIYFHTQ

Regarding `c1ccc(N2CCNCC2)cc1`, the Potency result in test [1], in [2], in test [3], in test [4], in test [5] and in test [6] was “inactive” throughout. Moreover, the Potency result in [7], in [8], in [9], in test [12], in [13] and in [15] was “inactive” each time. In addition, the outcome in [10], in test [11], in [14] and in test [16] was inactive.

Take `O=C1CN=C(c2ccccc2)c2cc([N+](=O)[O-])ccc2N1`: the Potency entry in [1], in [2], in [3], in test [4], in test [5] and in test [6] was “inactive” each time. The Potency result in test [7], in test [8], in [9], in test [17], in [13] and in [15] was “inactive” each time. The Potency entry in [19] was “inactive”. Besides, the result in [11], in test [18], in test [14] and in [16] was inactive.

For the compound `CC1COC2(c3ccccc3Cl)c3cc(Cl)ccc3NC(=O)CN12` (stereo unspecified), the Potency result in [1], in [3], in test [4], in [6], in test [7] and in [8] was “inactive” throughout. Further, the Potency entry in test [9], in test [12], in [13] and in [15] was “inactive” in each case. Further, the result in test [20], in [11], in [14] and in test [16] was inactive.

Regarding `OC(c1ccccc1)(c1ccccc1)C1CCNCC1`, the Potency entry in [1], in test [2], in test [5], in test [6], in test [7] and in test [8] was “inactive” in each case. Also, the Potency result in test [9] and in test [13] was “inactive” throughout. The compound was called inactive in test [20], in test [10], in test [11], in test [18], in test [14] and in test [16].

Regarding `ClCC(Cl)Cl`, the Potency result in test [1], in test [2], in test [4], in [6], in test [8] and in test [9] was “inactive” each time. Further, the Potency result in test [13], in test [15] and in test [19] was “inactive” throughout. In addition, the outcome in test [20], in test [10], in [11], in test [14] and in [16] was inactive.

With `N#CC(Cl)(Cl)Cl`, the Potency result in test [1], in test [2], in [3], in [4], in [5] and in test [6] was “inactive” throughout. The Potency entry in test [7], in [8], in [9], in test [12], in test [17] and in [13] was “inactive” each time. The Potency entry in test [15] and in test [19] was “inactive” throughout. The outcome in [10], in test [11], in [14] and in test [16] was inactive.

Consider `CN1CCC(O)(c2ccc(F)cc2)C(C(=O)c2ccc(F)cc2)C1` (stereo unspecified), for which the Potency result in [3], in test [5], in test [6], in test [7], in [8] and in [13] was “inactive” in each case. Moreover, the Potency result in [15] and in test [19] was “inactive” in each case. The result in test [10], in test [11], in test [18], in test [14] and in [16] was inactive.

Take `CNC(=O)Oc1cccc(C(C)C)c1`: the Potency entry in test [1], in test [2], in test [3], in [4], in [5] and in test [6] was “inactive” throughout. In addition, the Potency entry in test [7], in test [8], in test [9], in test [13], in test [15] and in test [19] was “inactive” each time. Besides, the result in [11], in test [14] and in test [16] was inactive.

Take `OC(c1ccc(F)cc1)(c1cncnc1)c1ccccc1Cl` (stereo unspecified): the Potency entry in test [2], in [3], in [4], in test [5], in test [6] and in test [7] was “inactive” throughout. Moreover, the Potency entry in [8], in test [9], in test [17], in test [13], in [15] and in [19] was “inactive” each time. Further, the outcome in test [11], in test [14] and in test [16] was inactive.

`C=CCC1=C(C)[C@@H](OC(=O)[C@@H]2[C@@H](C=C(C)C)C2(C)C)CC1=O`: the Potency in [2] was 49 µM (active); in test [5], 12.3 µM (active); in [6] it was 6.92 µM (active); in test [17], 24.3 µM (active). The Potency result in test [3], in test [8], in [9] and in test [13] was “inactive” throughout. Moreover, the result in test [14] and in [16] was inactive.
